Source: PubChem BioAssay (Tox21)
Inconclusive results are not listed. The source made the active and inactive calls. Unless noted, calls come from the whole dose curve; as a rule, active = well fitted curve in the direction sought with a large enough effect in the repeat runs; inconclusive = weak or mixed curves; inactive = no such curve, though single readings can be large; an effect the other way counts as inactive or inconclusive.

Experiments:
[1] = qHTS assay for small molecule agonists of the p53 signaling pathway (AID 651631; calls by dose curve; note: nearly all actives have a fitted effect of over 15% in size; note: potency is the fitted concentration of half-maximal effect)
Procedure, shortened: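 Read-out is beta-lactamase FRET fluorescence measured 2 h after substrate addition at room temperature, in HCT-116 cells with a p53 response element-driven reporter exposed to compounds for 16 h at 37 °C.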

[2] = qHTS assay for small molecules that induce genotoxicity in human embryonic kidney cells expressing luciferase-tagged ATAD5 (AID 651632); note: nearly all actives have a fitted effect of over 15% in size
Procedure, shortened: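 Test compounds were delivered by pin tool onto HEK293T reporter cells (2,000/well) expressing ATAD5 fused to luciferase. After 16 hr at 37C, 5% CO2, Amplite was added for 30 min at room temperature and luminescence was measured.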

[3] = qHTS assay for small molecule agonists of the p53 signaling pathway - cell viability (AID 651633; calls by dose curve; note: nearly all actives have a fitted effect of over 30% in size; note: potency is the fitted concentration of half-maximal effect)
Procedure, shortened: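 p53RE-bla cells were treated with compound for 16 hours at 37 C. Cytotoxicity was then measured as CellTiter-Glo luminescence after 30 min at room temperature.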

[4] = qHTS assay for small molecules that induce genotoxicity in human embryonic kidney cells expressing luciferase-tagged ATAD5 - cell viability (AID 651634; calls by dose curve; note: nearly all actives have a fitted effect of over 25% in size)
Procedure, shortened: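 Quantitative high-throughput format. HEK293T cells expressing ATAD5 fused to luciferase were plated at 2,000 cells/well and treated 15.5 hr with compound versus DMSO. Viability was determined by fluorescent live-cell protease substrate, 30 min at 37C.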

[5] = qHTS assay for small molecule disruptors of the mitochondrial membrane potential - cell viability (AID 720634; calls by dose curve;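 note: human HepG2 liver cancer cells; series mostly up to about 83 µM; nearly all actives have a fitted effect of over 20% in size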)
Procedure, shortened: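 Same-well counter-screen: following the MMP dye addition, CellTiter-Glo was added to 1 hr compound-treated HepG2 cells and luminescence read after 30 min at room temperature.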

[6] = qHTS assay to test for compound auto fluorescence at 590 nm (red) in HepG2 cells (AID 720674)
Procedure, shortened: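 Seeding: 2,000 HepG2 cells/well, MEM/10% FBS, overnight 37 C. Dosing: compound vs DMSO. Incubation: 1 hr, 37 C, 5% CO2. Read: fluorescence 540 ex/590 em, Rose Bengal sodium as red reference.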

[7] = qHTS assay to test for compound auto fluorescence at 535 nm (green) in HepG2 cells (AID 720675)
[8] = qHTS assay to test for compound auto fluorescence at 460 nm (blue) in HEK293 cells (AID 720678)
Procedure, shortened: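 HEK293, 2,000 cells/well, 10% dialyzed FBS; attach 4-5 hr 37C; pin compound or DMSO; o/n 37C/5% CO2; fluorescence 405/460 nm; triamterene-equivalent units.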

[9] = qHTS assay to test for compound auto fluorescence at 590 nm (red) in HEK293 cells (AID 720679)
Procedure, shortened: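 Intensity at 540nm excitation and 590nm emission is reported as Rose Bengal sodium-equivalent autofluorescence. Measurements followed overnight exposure (37C, 5% CO2) of HEK293 cells, 2,000 per well, to 23 nL compound.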

[10] = qHTS assay to test for compound auto fluorescence at 535 nm (green) in HEK293 cells (AID 720680)
[11] = qHTS assay to test for compound auto fluorescence at 460 nm (blue) in HEK293 cell free culture (AID 720681)
Procedure, shortened: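 Compounds were added to cell-free DMEM with 10% FBS and fluorescence read directly. The blue channel used 405 nm excitation and 460 nm emission, with triamterene as the reference fluorophore.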

[12] = qHTS assay to test for compound auto fluorescence at 535 nm (green) in HEK293 cell free culture (AID 720682)
Procedure, shortened: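 Fluorescein serves as the green reference fluorophore; each compound's intrinsic emission at 535 nm (excitation 485 nm) is reported as an equivalent amount of that dye, measured in serum-containing DMEM without cells.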

[13] = qHTS assay to test for compound auto fluorescence at 590 nm (red) in HEK293 cell free culture (AID 720683)
Procedure, shortened: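 Cell-free wells of DMEM with 10% FBS received compound, and intrinsic fluorescence was read at excitation/emission 540/590 nm. Values expressed as equivalence to Rose Bengal sodium.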

[14] = qHTS assay to test for compound auto fluorescence at 590 nm (red) in HepG2 cell free culture (AID 720684)
Procedure, shortened: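 Rose Bengal sodium served as the reference for red signal. Test compounds were dispensed into serum-containing MEM (10% FBS) without cells, and plates were read at 540/590 nm.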

[15] = qHTS assay to test for compound auto fluorescence at 460 nm (blue) in HepG2 cell free culture (AID 720685)
Procedure, shortened: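 Cell-free plates of MEM plus 10% FBS received 23 nL compound or DMSO vehicle; blue-channel (405/460 nm) intensity scored against triamterene as reference fluorophore.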

[16] = qHTS assay to test for compound auto fluorescence at 535 nm (green) in HepG2 cell free culture (AID 720686)
[17] = qHTS assay to test for compound auto fluorescence at 460 nm (blue) in HepG2 cells (AID 720687)
Procedure, shortened: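 HepG2 cells in MEM with 10% FBS, attached overnight at 37 C, were exposed to compound or DMSO for 1 hr at 37 C, 5% CO2. Blue fluorescence was read at 405/460 nm, with triamterene as reference fluorophore.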

[18] = target: Glucocorticoid receptor (Homo sapiens) (UniProt P04150); experiment: qHTS assay to identify small molecule agonists of the glucocorticoid receptor (GR) signaling pathway (AID 720691; active = well fitted activation curve with a large enough effect in the signal ratio in the repeat runs, not every such curve was filed as active; the % refers to the signal ratio)
Procedure, shortened: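 A HeLa cervical cancer line expressing GR and a glucocorticoid response element-driven beta-lactamase gene is treated with compounds for 18 h; LiveBLAzer B/G FRET substrate is then applied and fluorescence read.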

[19] = target: Glucocorticoid receptor (Homo sapiens) (UniProt P04150); experiment: qHTS assay to identify small molecule antagonists of the glucocorticoid receptor (GR) signaling pathway (AID 720692; active = well fitted inhibition curve with a large enough effect in the signal ratio in the repeat runs, not every such curve was filed as active; the % refers to the signal ratio)
Procedure, shortened: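 GRE-bla HeLa line, dex-stimulated (5 nM final). Compound exposure 18 h, 37 C. Beta-lactamase FRET read after 2 h RT substrate.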
% is set by controls: 0 for no effect and ±100 for the full control effect.

Chain of Glucocorticoid receptor (Homo sapiens) (P04150 whole entry, looked up): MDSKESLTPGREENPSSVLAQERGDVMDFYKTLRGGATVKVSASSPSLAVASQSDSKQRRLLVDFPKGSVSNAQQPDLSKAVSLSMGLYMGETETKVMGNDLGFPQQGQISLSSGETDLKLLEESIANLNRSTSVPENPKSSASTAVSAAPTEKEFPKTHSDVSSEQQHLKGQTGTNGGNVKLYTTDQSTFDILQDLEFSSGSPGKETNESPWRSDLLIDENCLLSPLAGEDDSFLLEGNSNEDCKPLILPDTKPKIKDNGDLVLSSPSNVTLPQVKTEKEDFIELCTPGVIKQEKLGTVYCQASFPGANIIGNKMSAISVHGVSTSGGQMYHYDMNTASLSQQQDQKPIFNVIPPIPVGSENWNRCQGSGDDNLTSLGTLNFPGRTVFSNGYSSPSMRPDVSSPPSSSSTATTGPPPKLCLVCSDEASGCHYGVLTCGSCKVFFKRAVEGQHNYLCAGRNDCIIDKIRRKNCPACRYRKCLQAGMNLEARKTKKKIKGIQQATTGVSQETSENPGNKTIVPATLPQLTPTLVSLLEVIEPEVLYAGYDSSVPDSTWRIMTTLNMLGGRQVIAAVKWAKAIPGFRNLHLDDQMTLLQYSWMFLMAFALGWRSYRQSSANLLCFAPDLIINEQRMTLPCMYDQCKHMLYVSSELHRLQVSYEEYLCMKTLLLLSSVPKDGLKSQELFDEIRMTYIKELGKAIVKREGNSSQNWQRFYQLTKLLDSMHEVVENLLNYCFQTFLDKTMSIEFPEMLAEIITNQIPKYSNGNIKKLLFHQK

O=C(O)/C=C/c1ccc(Cn2ccnc2)cc1
inactive: Potency [1] | Potency [2] | Potency [3] | Potency [4] | Potency [5] | fluorescence, relative to Rose Bengal [6] 0.61% [at 18.6 µM] | fluorescence, % of fluorescein control [7] 0.0058% [at 18.6 µM] | fluorescence, % of triamterene [8] -0.0046% [at 18.6 µM] | fluorescence, % of fluorescent control [9] -0.336% [at 18.6 µM] | fluorescence, % of fluorescein [10] -0.0116% [at 18.6 µM] | fluorescence, % of fluorescent control [11] 0.209% [at 18.6 µM] | activity change [12] 0.0066% [at 18.6 µM] | fluorescence, % of fluorescent control [13] -0.0715% [at 18.6 µM] | fluorescence, % of Rose Bengal [14] -0.307% [at 18.6 µM] | fluorescence, % of fluorescent control [15] -0.0401% [at 18.6 µM] | fluorescence, % of fluorescein control [16] -0.0119% [at 18.6 µM] | fluorescence, % of fluorescent control [17] 0.143% [at 18.6 µM] | Potency [18] | Potency [19]

CCN1CCCC1CNC(=O)c1cc(S(N)(=O)=O)ccc1OC (stereo unspecified)
inactive: Potency [1] | Potency [2] | Potency [3] | Potency [4] | Potency [5] | outcome [6] | outcome [7] | Potency [8] | outcome [9] | outcome [10] | Potency [11] | outcome [12] | outcome [13] | outcome [14] | Potency [15] | outcome [16] | Potency [17] | Potency [18]

NC(=O)CCCCC1CCSS1 (stereo unspecified)
inactive: Potency [1] | Potency [2] | Potency [3] | Potency [4] | Potency [5] | outcome [6] | outcome [7] | Potency [8] | outcome [9] | outcome [10] | Potency [11] | outcome [12] | outcome [13] | outcome [14] | Potency [15] | outcome [16] | Potency [17] | Potency [18] | Potency [19]

C[C@H]1O[C@@H](n2cc(F)c(=O)[nH]c2=O)[C@H](O)[C@@H]1O
active: Potency [1] 21.1 µM | Potency [3] 8.41 µM
inactive: Potency [2] | Potency [4] | Potency [5] | outcome [6] | outcome [7] | Potency [8] | outcome [9] | outcome [10] | Potency [11] | outcome [12] | outcome [13] | outcome [14] | Potency [15] | outcome [16] | Potency [17] | Potency [18] | Potency [19]

CCCCc1ccc(N)cc1
inactive: Potency [1] | Potency [2] | Potency [3] | Potency [4] | Potency [5] | outcome [6] | outcome [7] | Potency [8] | outcome [9] | outcome [10] | Potency [11] | outcome [12] | outcome [13] | outcome [14] | Potency [15] | outcome [16] | Potency [17] | Potency [18] | Potency [19]

CCn1cc(C(=O)O)c(=O)c2cc(F)c(N3CCN(C)CC3)cc21
inactive: Potency [1] | Potency [2] | Potency [3] | Potency [4] | Potency [5] | outcome [6] | outcome [7] | Potency [8] | outcome [9] | outcome [10] | Potency [11] | outcome [12] | outcome [13] | outcome [14] | Potency [15] | outcome [16] | Potency [17] | Potency [18]

CCCCCCOC(=O)c1ccccc1O
inactive: Potency [1] | Potency [2] | Potency [3] | Potency [4] | Potency [5] | outcome [6] | outcome [7] | Potency [8] | outcome [9] | outcome [10] | Potency [11] | outcome [12] | outcome [13] | outcome [14] | Potency [15] | outcome [16] | Potency [17] | Potency [18] | Potency [19]
